NIH3T3 tox = Cytotoxic Profiling in NIH 3T3 Cell Line of Diverse Libraries Using Quantitative High-Throughput Screening; NIH 3T3 viability, CellTiter-Glo ATP luminescence, 48-72 h; Potency, µM (doses to about 96.7 µM), inactives show at the highest dose activity change, negative = cytotoxicity, hits mostly inhibitors; AID 1345082, 2018; 4.3% of 94,000 active; note: % is set by controls: 0 for no effect and ±100 for the full control effect; nearly all actives have a fitted effect of over 55% in size
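Viability of NIH 3T3 cells after 48 or 72 hr compound treatment at 37 °C was assessed by CellTiter-Glo, with luminescence imaged following a 10 min room-temperature step.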
HEK293 tox = Cytotoxic Profiling in HEK 293 Cell Line of Diverse Libraries Using Quantitative High-Throughput Screening; HEK 293 viability, ATP luminescence (CellTiter-Glo), 48-72 h; AID 1345083, 2018; 6.6% of 94,000 active; Potency, µM (highest dose often 115 µM), inactives show at the highest dose activity change, negative = cytotoxicity, most hits filed as inhibitors; note: % is set by controls: 0 for no effect and ±100 for the full control effect; nearly all actives have a fitted effect of over 60% in size
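CellTiter-Glo luminescence (cellular ATP) was read after 48 or 72 hr of compound exposure at 37 degree Celsius. Cells were HEK 293 plated at 250 cells/well.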
FLuc inh-1 = Firefly luciferase inhibition profiling of diverse chemical library using quantitative high-throughput screening; Luciferin 4-monooxygenase (Photinus pyralis), P08659; purified P. pyralis luciferase, luminescence, biochemical; Potency, µM (titrated, usually from 115 µM), most hits filed as inhibitors; 2.5% of 76,000 active; AID 1347043, 2019; note: % is set by controls: 0 for no effect and ±100 for the full control effect; nearly all actives have a fitted effect of over 65% in size
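Biochemical qHTS: compound (6-point titration) added to 10uM D-luciferin plus 10uM ATP in Tris acetate pH 7.5 buffer with Mg, Tween-20 and BSA, then purified enzyme at 10nM; light output imaged.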
NPR1 antag = Natriuretic polypeptide receptor (hNpr1) antagonism - Primary qHTS; Potency, µM (top dose mostly 46.3 µM), inactives show at the top dose activity change, negative = inhibition, usual class: inhibitors; 1.6% of 76,000 active; HEK293 hNpr1 GloSensor cGMP, ANP-stimulated luminescence; Atrial natriuretic peptide receptor 1 (Homo sapiens), P16066; calls by dose curve; note: % is set by controls: 0 for no effect and ±100 for the full control effect; nearly all actives have a fitted effect of over 60% in size
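HEK293 cells stably expressing human Npr1 and cGMP GloSensor pGS-40F, loaded 2 h with 2% GloSensor reagent, given compound 30 min at room temperature. Luminescence read before and 20 min after 0.1 nM hNppA.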
GPT2 inhibitor = Primary qHTS assay for inhibitors of Glutamate pyruvate transaminase 2 (GPT2). Alanine aminotransferase 2 (Homo sapiens), Q8TD30. Recombinant GPT2, coupled pyruvate oxidase/HRP Amplex Red fluorescence. Potency, µM (doses to about 57.7 µM), inactives show at the highest dose activity change, negative = inhibition, actives largely listed as inhibitors. 0.25% of 100,000 active. AID 1671188, 2021; note: % is set by controls: 0 for no effect and ±100 for the full control effect; nearly all actives have a fitted effect of over 60% in size
Target sequence (Q8TD30 whole entry, looked up): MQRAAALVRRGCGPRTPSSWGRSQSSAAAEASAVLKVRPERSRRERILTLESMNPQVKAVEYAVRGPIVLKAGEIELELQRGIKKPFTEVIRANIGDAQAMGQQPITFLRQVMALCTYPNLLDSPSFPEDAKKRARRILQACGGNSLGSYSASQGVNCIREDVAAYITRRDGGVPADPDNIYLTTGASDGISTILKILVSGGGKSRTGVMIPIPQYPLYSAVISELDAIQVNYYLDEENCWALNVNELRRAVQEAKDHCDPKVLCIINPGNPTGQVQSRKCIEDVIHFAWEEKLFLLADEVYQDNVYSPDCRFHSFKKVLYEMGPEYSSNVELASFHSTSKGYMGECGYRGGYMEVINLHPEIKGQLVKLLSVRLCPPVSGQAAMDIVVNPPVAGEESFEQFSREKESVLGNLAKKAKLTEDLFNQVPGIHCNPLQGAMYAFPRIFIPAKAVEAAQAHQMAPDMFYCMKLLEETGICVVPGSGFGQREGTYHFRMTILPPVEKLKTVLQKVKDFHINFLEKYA
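Fluorescence of coupled pyruvate oxidase/HRP/Amplex Red system (50uM Amplex, 30 min, dark) reports pyruvate formed by GPT2. Enzyme reaction: 10ng/uL GPT2, 2mM L-alanine, 250uM a-KG, 30 min room temperature, pH 7.5; 50uM AOA control.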
FLuc SDR -ATP = Firefly luciferase (FLuc-C-HiBiT) SDR gain of signal screen - without ATP. shares compounds with FLuc inh-1. Purified FLuc-C-HiBiT, Nano-Glo HiBiT luminescence, no ATP. Potency, µM (titrated, usually from 32.7 µM), inactives show at the highest dose activation (signal gain), usual class: activators. 7.8% of 1,300 active. AID 1963318, 2024; note: nearly all actives have a fitted effect of over 55% in size
FLuc SDR ATP = Firefly luciferase (FLuc-C-HiBiT) SDR gain of signal screen - plus ATP; shares compounds with FLuc inh-1; purified FLuc-C-HiBiT + ATP, HiBiT complementation luminescence; Potency, µM (top dose mostly 32.7 µM), for the others: at the highest dose activation (gain of signal), usual class: activators; 8.7% of 1,300 active;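 note: signal reports ligand binding via conformational change of the enzyme rather than luciferase catalysis; % of control where 0% means no effect; nearly all actives have a fitted effect of over 55% in size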
FLuc inh-2 = Firefly luciferase (FLuc-C-HiBiT) enzymatic inhibition screen - Functional assay; purified FLuc-C-HiBiT enzyme, luciferin luminescence; shares compounds with FLuc inh-1; 42% of 1,300 active; Potency, µM (titrated, usually from 32.7 µM), without a hit: at the top dose activity change, negative = inhibition, actives largely listed as inhibitors; note: % is set by controls: 0 for no effect and ±100 for the full control effect; nearly all actives have a fitted effect of over 70% in size
* marks the source's active call; other numbers are inactive results; i = inactive; u = inconclusive; x = no result shown; [ ] = remark or other dose. Only some compounds are listed: those with a hit (about 10% of all), similar ones and a draw of the others. Unless noted, calls come from the whole dose curve; as a rule, active = well fitted curve in the direction sought with a large enough effect; inconclusive = small, poorly fitted or top-dose-only effect, or another doubt; inactive = no such curve, though single readings can be large; an effect the other way counts as inactive or inconclusive. Potency is the fitted concentration of half-maximal effect.

SMILES | NIH3T3 tox | HEK293 tox | FLuc inh-1 | NPR1 antag | GPT2 inhibitor | FLuc SDR -ATP | FLuc SDR ATP | FLuc inh-2
CC(C)C[C@@H]1N[C@H](C(=O)N2CCOCC2)Cc2cn(Cc3cccnc3)c3cccc1c23 | -15.3%[138 µM] | -26.4%[172 µM] | i | -11.6%[70.6 µM] | -12.3%[88.5 µM] | x | x | x
Cc1cnc(-c2ccccc2)n1CCNS(=O)(=O)c1ccccc1 | -7.7% | 3.4% | i | 4.7% | 4.5% | x | x | x
COc1ccc(S(=O)(=O)Nc2cnc3c(c2)CCC3)cc1 | u | u | x | x | -27.3% | x | x | x
Cc1cccc(NC(=O)Cn2cccc2-c2nc(-c3ccc(F)cc3)no2)c1 | u | 1.5% | i | -11.7% | 1.4% | x | x | x
c1ccc(CNc2ncc(CN3CCC4(CCNCC4)C3)cn2)cc1 | u | u | i | 4.2% | i | x | x | x
O=C(Cc1ccccc1)N1CCC2(CC1)CC(N(C(=O)c1ccccc1)C1CC1)CCO2 (centres undefined) | -17.1% | u | i | -14.0% | 2.7% | x | x | x
Cc1ccc(-c2nnc(C3CN(C(=O)c4sc(C)nc4C)CC34CCOCC4)o2)cc1 (centres undefined) | -23.1% | -20.3% | i | -7.8% | u | 12.4% | 9.5% | 0.3%
CN1CCCCCCN(C(=O)Nc2ccc3c(c2)OCCO3)CCC1=O | -11.0% | -0.8% | 4.47µM* | -29.5% | -0.1% | 28.9% | u | 9.89µM*
Cc1cc(F)ccc1-c1[nH]nc2ncc(-c3cccnc3)nc12 | -29.3%[138 µM] | u | i | -20.2%[70.6 µM] | 2.5%[88.5 µM] | x | x | x
CCCCOc1nc(N)c2[nH]c(=O)n(CCCN(CCCN3CCOCC3)Cc3cccc(CC(=O)OC)c3)c2n1 | x | x | x | x | x | 11.7% | 7.0% | 4.1%
c1ccc(CCCc2noc(-c3ccc(NCc4ccccn4)nc3)n2)cc1 | -18.2% | u | 12.6µM* | u | 4.7%[11.5 µM] | 9.8% | 8.4% | -10.0%
COc1cc(Cl)ccc1-c1ccc(COc2ccc3c(cnn3CCC(=O)O)c2)cc1 | -16.7%[138 µM] | u | 50.1µM* | -1.1%[70.6 µM] | -5.0%[88.5 µM] | 9.1%[49.3 µM] | 6.7%[49.3 µM] | u
N#Cc1c(-n2ncnc2-c2ccccc2Cl)sc2c1CCCCC2 | x | x | x | x | x | 30.5% | u | 2.21µM*
C[C@@H]1C(=O)O[C@H]2[C@H]1CC[C@@]1(C)Cc3sc(NC(=O)c4ccncc4)nc3[C@@H](C)[C@H]21 | u | 56.2µM* | 0.501µM* | u | u | u | u | 0.57µM*
CC#CCn1cc2c3c(cccc31)[C@H](CC(C)C)N[C@H](C(=O)N1CCN(C(C)=O)CC1)C2 | u | u | i | 5.3%[70.6 µM] | -11.8%[88.5 µM] | x | x | x
O=C(c1n[nH]c2ccccc12)N1CCCC1c1nc(CCOCC2CCOCC2)no1 (centres undefined) | -3.6% | -5.6% | i | 3.1% | i | x | x | x
Cc1ccc([S+](=O)([O-])N2CCN(c3nccc(Nc4ccccc4Cl)n3)CC2)cc1 | u | u | x | x | -1.5% | x | x | x
CN1CCN(c2ccc(-c3cc4c(ccn4C)c(C(=O)NCC4CCC(=O)N4)n3)cc2)CC1 (centres undefined) | 28.2µM* | 39.8µM* | 10µM* | 0.9% | i | 18.4% | 11.8% | u
CNC(=O)c1cc(C2CC2)nc2onc(C3CCN(C(=O)c4cccc(OC)c4)C3)c12 (centres undefined) | -4.2% | i | x | x | x | x | x | x
O=C(NCCc1ccc(Cl)cc1)C1CCN(c2ccnc3ccnn23)CC1 | u | u | x | x | i | x | x | x
CNC(=O)c1cc(C2CC2)nc2onc(C3CCN(C(=O)Cc4ccc(F)cc4)C3)c12 (centres undefined) | u | -20.5% | x | x | x | x | x | x
O=C(NCCc1ccccc1)c1ccc2c(c1)nc1n2CCOC1 | x | x | x | x | x | u | u | 8.81µM*
Cc1cn2nc(C(=O)Nc3ccc(C(=O)NCCc4cccs4)cc3)cc2c(=O)[nH]1 | 4.8% | 16.4% | 4.47µM* | -5.7% | i | u | u | 8.81µM*
Cc1ccc(-n2ncc3c(N4CCC(C)CC4)ncnc32)cc1C | x | x | x | x | x | 22.2% | u | 4.95µM*
CN(Cc1cccnc1)c1ccc(-c2nc(COc3ccccc3)no2)cn1 | u | 25.1µM* | 7.94µM* | 10µM* | -6.5% | 18.5% | 17.6% | u
SMILES | NIH3T3 tox | HEK293 tox | FLuc inh-1 | NPR1 antag | GPT2 inhibitor | FLuc SDR -ATP | FLuc SDR ATP | FLuc inh-2
CCN1c2cc(C(=O)Nc3ccc(Cl)cc3)ccc2C(=O)N2CCCC21 (centres undefined) | -2.9% | -27.2% | i | 0.0% | i | x | x | x
CNC(=O)c1cc(-c2ccc(C)cc2)cc2c1OCCN2Cc1cccnc1 | u | u | i | 6.0%[70.6 µM] | -1.1%[88.5 µM] | x | x | x
CC(C)CCN1CCOc2cc(C(=O)Nc3ccc(F)cc3)ccc2C1 | u | u | i | u | -27.3%[88.5 µM] | x | x | x
CCc1nc2c(c(-c3ccc(O)cc3)n1)CCN(Cc1ccc(OC(F)(F)F)cc1)CC2 | u | u | i | -27.4% | -3.6% | x | x | x
O=C(O)c1cccc(-c2noc(-c3ccc(Cl)cc3)n2)c1 | x | x | x | x | x | 2.79µM* | 0.005µM* | 0.0022µM*
COc1ccc(-c2cc(N3CCCC(NC(=O)c4ccncc4)C3)n[nH]2)cc1 (centres undefined) | 3.6% | u | 12.6µM* | -3.9% | -16.8% | 24.3% | 16.7% | u
Cc1csc(NC(=O)c2ccc3c(c2)OCC(=O)N(C)C3)n1 | u | -15.7%[172 µM] | 5.01µM* | x | 4.3%[88.5 µM] | 24.4%[49.3 µM] | u | u
CC1CCN(c2ncnc3c2cnn3-c2ccccc2)CC1 | x | x | x | x | x | 23.2% | u | 6.24µM*
COc1ncccc1CN1CCCC12Cc1ccccc1CNC2=O (centres undefined) | -25.0% | u | x | x | i | x | x | x
CC(C)Cn1c(=O)c(C(=O)N2CCN([S+](C)(=O)[O-])CC2)nc2cccnc21 | -5.2% | i | x | x | i | x | x | x
COc1cccc(NC(=O)N2CCOC(CN(CC(C)C)C(=O)c3cccc(OC)c3)C2)c1 (centres undefined) | -36.2% | u | i | -10.6% | i | x | x | x
O=C1OCCN1CCNc1ccc(-c2nc(-c3ccccc3F)no2)cn1 | u | 44.7µM* | 5.62µM* | u | -0.9% | 18.7% | 18.7% | u
O=C(NCc1ccccc1Cl)c1ccc(CN2C(=O)NC3(CCOCC3)C2=O)cc1 | -18.9% | -21.6% | i | -23.2% | i | x | x | x

Screening data: PubChem BioAssay, National Center for Advancing Translational Sciences (NCATS)
